Here are results for 24 compounds from the supplement of paper PMC9446081.

The whole screen tested about 39,000 compounds, of which about 220 (0.56%) showed activity. Only a selection was taken, and actives are over-represented in it overall. Unmarked numbers belong to inactive results.
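Also: Wild-type cells incubated without shaking, value is the mean of two biological replicates.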

For this test, the system named is Escherichia coli K-12 BW25113. Description: relative growth (OD600 normalised to plate interquartile mean) (fraction); higher = less growth inhibition, active = 0.2 or less. The following applies: 50 µM; LB; incubation time: overnight (16-24 h).
`CCOC(=O)Cn1cc(F)c(=O)[nH]c1=O`: the relative growth is 1.06.

For the compound `NC[C@H]1O[C@H](O[C@H]2[C@@H](O[C@@H]3O[C@H](CO)[C@@H](O)[C@H]3O)[C@@H](O)[C@H](N)C[C@@H]2N)[C@H](N)[C@@H](O)[C@@H]1O`, the relative growth was 0.981.

As for `CN[C@@H]1[C@H](O[C@H]2[C@H](O[C@H]3[C@H](O)[C@@H](O)[C@H](NC(=N)N)[C@@H](O)[C@@H]3NC(=N)N)O[C@@H](C)[C@]2(O)C=O)O[C@@H](CO)[C@H](O)[C@H]1O`, the relative growth is 0.888. With `NC(=O)[C@@H]1CC[C@@H]2CN1C(=O)N2OS(=O)(=O)O` the figure was 0.19 (active); with `C[C@H](CO)N1C[C@H](C)[C@H](CN(C)C(=O)c2cccc(F)c2)Oc2cc(-c3cccnc3)ccc2S1(=O)=O`, 1.03. For the compound `C[C@@H]1CCCCO[C@H](CN(C)S(=O)(=O)c2ccc(Cl)cc2)[C@@H](C)CN([C@H](C)CO)C(=O)c2cc(NC(=O)c3ccncc3)ccc2O1`, the relative growth was 1.01. To `CNC[C@H]1Oc2cc(C#CCN(C)C)ccc2S(=O)(=O)N([C@H](C)CO)C[C@@H]1C` belongs 1.02; to `CC(C)NC(=O)Nc1ccc2c(c1)C(=O)N([C@H](C)CO)C[C@H](C)[C@@H](CN(C)C(=O)C1CCCCC1)OCCCC[C@@H](C)O2`, 0.984.

For the compound `CN(C)[C@@H]1C(=O)[C@@H](C(N)=O)C(=O)[C@@]2(O)C(=O)[C@@H]3C(=O)c4c(O)c(NC(=O)CN5CCCC5)cc(F)c4C[C@H]3C[C@@H]12`, the relative growth was 0.0357 (active). As to `CN(C)c1ccc(O)c2c1C[C@@H]1C[C@@H]3[C@@H](N(C)C)C(=O)C(C(N)=O)=C(O)[C@]3(O)C(=O)[C@H]1C2=O`, the relative growth is 0.0589 (active).

In the case of `COCCNC(=O)C[C@H]1CC[C@H]2[C@@H](COC[C@@H](O)CN2C(=O)Nc2ccccc2OC)O1`, the relative growth is 0.949.

As to `CC1(C)S[C@@H]2[C@H](NC(=O)[C@H](NC(=O)N3CCNC3=O)c3ccccc3)C(=O)N2[C@H]1C(=O)O`, the relative growth was 0.0984 (active).

As for `CC(C)NC(=O)Nc1cccc2c1O[C@H](CN(C)Cc1ccc(-c3ccccc3)cc1)[C@@H](C)CN([C@@H](C)CO)C2=O`, the relative growth was 0.997. In the case of `O=C(NCCCN1CCOCC1)[C@H]1N[C@H]2c3ccc(C4=CCCCC4)c(=O)n3C[C@H]2[C@@H]1CO`, the relative growth was 0.98.

Take `C[C@@H]1CCCCO[C@H](CN(C)S(=O)(=O)c2ccc(Cl)cc2)[C@H](C)CN([C@@H](C)CO)C(=O)c2cc(NC(=O)c3ccncc3)ccc2O1`: the relative growth was 0.997.

Consider `CO[C@@]12[C@@H]3N[C@@H]3CN1C1=C(C(=O)C(N)=C(C)C1=O)[C@@H]2COC(N)=O`, for which the relative growth was 0.0651 (active). As to `Cc1noc(C)c1NC(=O)Nc1ccc2c(c1)C(=O)N([C@@H](C)CO)C[C@H](C)[C@@H](CN(C)S(=O)(=O)c1ccccc1)O2`, the relative growth was 0.987. With `O=C(C[C@@H]1CC[C@@H]2[C@H](COC[C@H](O)CN2S(=O)(=O)c2ccccc2)O1)NCc1ccc2c(c1)OCO2` the figure was 0.99; with `Cc1cc(=S)oc2ccccc12`, 0.943; with `CCNC(=O)c1csc(N)n1`, 0.971. Turning to `CN1CCN(C(=O)C[C@H]2CC[C@@H]3[C@H](COC[C@H](O)CN3CC3CCCC3)O2)CC1`, the relative growth is 1. With `CO[C@H]1C[C@H](O[C@H]2[C@H](C)[C@@H](O[C@H]3O[C@H](C)C[C@H](N(C)C)[C@H]3O)[C@@H](C)C[C@]3(CO3)C(=O)[C@H](C)[C@@H](O)[C@@H](C)[C@@H](C)OC(=O)[C@@H]2C)O[C@@H](C)[C@@H]1O` the figure was 0.954; with `COCC1=C(C(=O)OC(C)OC(=O)OC(C)C)N2C(=O)C(NC(=O)C(=NOC)c3csc(N)n3)C2SC1` (centres undefined), 0.551. For the compound `NCCn1cccn1`, the relative growth was 1.01.
